# Bioassay records from PubChem BioAssay.
# PLCb3 inh: inhibitors of human phospholipase C beta3. inhibition, % at 12.2 µM. Purified PLC-beta3, fluorogenic substrate, fluorescence. hit rate 0.18% among 370,000. AID 720704; in the data active = inhibition above about 11%
# ADAM17 inh: inhibitors of human ADAM17; P78536; recombinant ADAM17, EDANS/DABCYL FRET peptide cleavage; inhibition, % at 6.95 µM; hit rate 0.83% among 370,000; AID 720648;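 active = inhibition above the mean of compounds lying between control limits plus 3 SD, set per campaign, cut at about 8.5% in these data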
# KLK7 zymogen act: activates the human kallikrein-7 zymogen | P49862 | hit rate 0.9% among 370,000 | activation, % at 7 µM | purified proKLK7, EDANS-DABCYL substrate fluorescence; 100% is mature enzyme control, 0% vehicle;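 active = activation above the mean of all tested compounds plus 3 SD, computed per campaign excluding outliers beyond control limits, cut at about 13% in these data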
# PLC-gamma1 inh: PLC-gamma1 (human) inhibition, primary screen | hit rate 0.84% among 370,000 | purified PLC-gamma1, fluorogenic substrate, fluorescence | inhibition, % at 12.2 µM | P19174; in the data active = inhibition above about 9.5%
# ADAM10 inh: inhibitors of human ADAM10 | hit rate 0.62% among 370,000 | inhibition, % at 7 µM | O14672 | recombinant ADAM10, EDANS/DABCYL FRET peptide cleavage, 3 h;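 active = inhibition above a per-campaign cutoff equal to the mean of compounds falling between control-based bounds plus 3 SD, cut at about 20% in these data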
# Target sequence (O14672 214-748 limits assumed): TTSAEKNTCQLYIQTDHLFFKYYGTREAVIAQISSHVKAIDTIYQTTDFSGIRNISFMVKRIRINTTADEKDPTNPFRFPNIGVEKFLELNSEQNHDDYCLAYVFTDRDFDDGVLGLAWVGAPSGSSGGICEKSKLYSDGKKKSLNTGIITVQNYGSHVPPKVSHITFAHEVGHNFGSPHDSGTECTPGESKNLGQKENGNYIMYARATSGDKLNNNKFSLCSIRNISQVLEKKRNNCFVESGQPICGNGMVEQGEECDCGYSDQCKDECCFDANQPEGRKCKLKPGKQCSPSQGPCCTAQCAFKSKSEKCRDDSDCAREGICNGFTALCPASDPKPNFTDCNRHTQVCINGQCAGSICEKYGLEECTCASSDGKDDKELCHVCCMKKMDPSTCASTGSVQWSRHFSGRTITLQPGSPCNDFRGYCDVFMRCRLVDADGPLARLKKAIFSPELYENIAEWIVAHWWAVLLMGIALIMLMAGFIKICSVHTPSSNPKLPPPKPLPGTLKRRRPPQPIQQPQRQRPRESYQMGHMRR
# proKLK7 act conf: proKLK7 activation, confirmation; purified proKLK7, EDANS-DABCYL substrate fluorescence; scaled: vehicle 0, mature enzyme 100; hit rate 68% among 3,200; activation, % at 7 µM; shares compounds with KLK7 zymogen act;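 active = activation, as change over the incubation, above the mean of all tested compounds plus 3 SD, cut at about 13% in these data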
# EDANS-DABCYL int: optically interferes with EDANS-DABCYL signal, flagging KLK7 hits | shares compounds with KLK7 zymogen act | EDANS-DABCYL substrate fluorescence interference, no enzyme, 4 h; solvent 0%, active enzyme control 100% | activation, % at 7 µM | hit rate 80% among 3,200 | AID 686952;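 active = activation above the all-compound mean plus 3 SD, ignoring values outside control-based bounds, cut at about 4.8% in these data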;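 also: value is the 4 h activation minus the activation read at time zero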
# EDANS interf: counter-screen for kallikrein-7 activators: EDANS-DABCYL interference, dose response | shares compounds with KLK7 zymogen act | EDANS-DABCYL peptide fluorescence interference, no enzyme | EC50, µM | hit rate 20% among 250 | AID 720493;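 active = compounds that raise the fluorescence signal in this interference counterscreen, with EC50 at or below 10 µM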;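 also: intact quenched peptide substrate alone read at 355 nm excitation and 520 nm emission; signal is fluorescence gain from T0 to T4 after four hours at room temperature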
# Hits are given with their value; n = inactive; x = not tested or not shown. A selection: hits, their analogues and other compounds. The true share with any hit is near 2.9%.
SMILES,PLCb3 inh,ADAM17 inh,KLK7 zymogen act,PLC-gamma1 inh,ADAM10 inh,proKLK7 act conf,EDANS-DABCYL int,others
Cc1cc(C(=O)COc2ccc3ccc(=O)oc3c2)c(C)n1Cc1cccs1,n,n,77.9,n,n,73.1,89.4,
CCc1cc(=O)oc2c3c(cc(OCC(=O)NCCCOC)c12)OC(C)(C)CC3,n,n,19,n,n,30,29,
CCOC(=O)c1c(S(=O)(=O)N2CCN(C3CCCCC3)CC2)c(C)n(C)c1C,n,n,n,n,n,x,x,
O=C(Cc1ccccc1)NNC(=S)Nc1ccccc1,n,n,n,n,n,x,x,
COC(=O)[C@H]1C[C@@]2(O)CN(S(=O)(=O)c3ccc(C)cc3)C[C@@]2(OC(=O)NCc2ccccc2)C[C@H]1C(=O)OC,n,n,n,n,n,x,x,
COc1ccccc1NS(=O)(=O)c1cccc(C(=O)N/N=C/c2cn(-c3ccccc3)nc2-c2ccccc2)c1,n,n,17.9,n,n,n,n,
O=C1CC(O)(C(F)(F)F)Oc2c1ccc1ccccc21 (stereo not given),n,n,54,n,n,n,5.3,
C[C@H](O)[C@@H]1C(=O)N2CCc3c([nH]c4ccccc34)[C@@H]2C[C@@H]1N(C)C(=O)c1cc(Cl)cc(Cl)c1,n,n,47,n,n,15,12,EDANS interf=n
COc1ccc(C2NC(=O)c3ccccc3O2)c(OC)c1OC (stereo not given),n,n,n,n,n,x,x,
COc1cccc(/C=C2\CC3(OC(=O)c4ccc(Cl)cc4)CCCN2C3)c1 (stereo not given),n,n,n,n,n,x,x,
C=CCn1c(COc2ccc(C)cc2)nnc1SCc1ccc([N+](=O)[O-])cc1,n,n,n,n,n,x,x,
CCS(=O)(=O)c1ccc2oc(Nc3ccc(OC)cc3)nc2c1,n,n,n,n,n,x,x,
C=CCN(c1ccccc1C(=O)NCC(=O)O)S(=O)(=O)c1ccc(C)cc1,n,n,n,n,n,x,x,
Cc1ccc(NC(=O)/C(C#N)=C/c2cc(C)n(-c3ccc(N4CCOCC4)c([N+](=O)[O-])c3)c2C)c(C)c1,n,n,n,n,n,x,x,
O=C1c2cccc3cccc(c23)C(=O)N1c1ccccc1Cl,n,n,46,n,n,26,22,
O=C(ONC(=O)C1C2C=CC(C2)C1C(=O)NOC(=O)c1ccccc1)c1ccccc1 (stereo not given),n,n,45.0,n,n,n,n,
Cc1nc(SCC(=O)CC(=O)OC(C)C)c(C#N)c(C)c1C,n,n,39.9,n,n,62.9,57.0,
CC(=O)N1CCC2(CC1)CC(=O)c1cc(OCC(=O)N3CCOCC3)ccc1O2,n,n,61.6,n,n,68.7,65.0,
Cc1cc2c(cc1C)CSC(c1ccccc1O)SC2,n,n,n,n,n,x,x,
c1ccc(CC2CCN(C(c3cccs3)c3nnnn3C3CCCC3)CC2)cc1 (stereo not given),n,n,n,n,n,x,x,
O=C(O)Cc1ccc(C(=O)c2ccccc2F)s1,n,n,n,n,n,x,x,
Cc1cc(C)cc(NC(=O)Cc2ccc(S(=O)(=O)N3CCCC3)s2)c1,n,n,n,n,n,x,x,
Cc1cc(=O)oc2c(C)c(OC(=O)c3ccco3)ccc12,n,n,84.6,n,n,601.1,619.8,
CCOC(=O)NC(=O)CSc1nc(C)cc(C)c1C#N,n,n,98.9,n,n,90.9,98.6,
COc1ccc(N(C)C(=S)Nc2ccc3nc(C)c(C)nc3c2)cc1,n,n,14,n,n,n,15,
Cn1cc([C@]2(O)C(=O)Nc3ccc(OC(F)(F)F)cc32)c2ccccc21,n,n,n,n,n,x,x,
COc1cc(C2Nc3ccccc3C(=O)N2NS(C)(=O)=O)ccc1O (stereo not given),n,n,27,n,n,n,6.8,
CCCCN(CCCC)CCn1cnc2c([nH]c3ccc(OC)cc32)c1=O,n,n,n,n,n,x,x,
CC[C@]12c3[nH]c4cc(-c5ccco5)ccc4c3CCN1C(=O)[C@@H](CC(=O)NCCCN(C)C)C[C@@H]2C(=O)N1CCN(C(=O)c2ccco2)CC1,n,n,84.2,n,n,46.8,63.4,
O=C(NNC(=O)c1cc(-c2ccco2)nc2ccccc12)c1ccccc1,n,n,140.8,n,n,50.6,69.9,
